# In ChEMBL document CHEMBL3988442, “University of Dundee, Small-Polar-MMV Screening Library” (2021):
# For some assays here: Potency and affinity values are given separately.
# Tests used:
# Set-up in all cases: scale not given: direction of the effect not stated beside the values
# [1] = target: Protein translocase subunit SecA (Escherichia coli (strain K12)) (UniProt P10408); test: Assay to Identify E. coli SecA ATPase Inhibitors; type: functional; conditions: 30 µM
# [2] = target: T1, Ubiquitin-activating enzyme e1, putative (Leishmania donovani (strain BPK282A1)) (UniProt E9BSI1); test: Leishmania donovani Ubiquitin Activating Enzyme (LdE1); type: functional; conditions: 30 µM
# T1 sequence (whole entry): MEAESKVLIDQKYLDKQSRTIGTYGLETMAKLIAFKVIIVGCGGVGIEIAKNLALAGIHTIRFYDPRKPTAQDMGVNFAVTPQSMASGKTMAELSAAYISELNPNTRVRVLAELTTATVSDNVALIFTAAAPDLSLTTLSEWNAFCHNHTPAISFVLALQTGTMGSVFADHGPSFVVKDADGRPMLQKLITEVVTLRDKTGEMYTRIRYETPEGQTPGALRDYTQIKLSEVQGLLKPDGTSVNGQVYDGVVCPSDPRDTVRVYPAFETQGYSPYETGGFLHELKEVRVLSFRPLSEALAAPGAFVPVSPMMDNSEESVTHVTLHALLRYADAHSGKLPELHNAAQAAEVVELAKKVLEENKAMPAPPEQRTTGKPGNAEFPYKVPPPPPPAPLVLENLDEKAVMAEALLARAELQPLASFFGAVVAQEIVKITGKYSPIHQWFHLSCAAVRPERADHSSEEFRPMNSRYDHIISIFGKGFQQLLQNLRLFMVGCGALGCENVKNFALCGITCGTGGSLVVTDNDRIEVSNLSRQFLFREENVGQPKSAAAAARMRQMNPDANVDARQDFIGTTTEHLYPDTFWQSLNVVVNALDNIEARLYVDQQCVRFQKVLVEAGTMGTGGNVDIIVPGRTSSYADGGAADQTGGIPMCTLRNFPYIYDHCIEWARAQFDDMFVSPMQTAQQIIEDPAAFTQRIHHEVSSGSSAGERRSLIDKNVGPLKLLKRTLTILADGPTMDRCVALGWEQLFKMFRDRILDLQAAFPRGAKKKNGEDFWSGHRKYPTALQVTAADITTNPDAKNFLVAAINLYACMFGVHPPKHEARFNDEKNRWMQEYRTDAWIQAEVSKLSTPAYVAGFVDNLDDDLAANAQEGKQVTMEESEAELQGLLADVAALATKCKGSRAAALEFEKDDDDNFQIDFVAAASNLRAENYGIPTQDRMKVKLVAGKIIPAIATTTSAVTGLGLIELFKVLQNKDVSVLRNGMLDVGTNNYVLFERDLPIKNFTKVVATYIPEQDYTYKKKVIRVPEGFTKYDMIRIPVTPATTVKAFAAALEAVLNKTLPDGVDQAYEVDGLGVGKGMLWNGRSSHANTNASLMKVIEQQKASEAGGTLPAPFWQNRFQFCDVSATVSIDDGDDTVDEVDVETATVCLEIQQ
# [3] = target: AMP-activated protein kinase, AMPK (Homo sapiens) (UniProt P54646+O43741+P54619+Q9UGJ0+Q9Y478+Q13131+Q9UGI9); test: AMP-dependent Kinase enzyme assay. An in vitro enzyme assay that detects ADP turnover that is directly proportional to AMPK activity. This uses naive AMPK that is activated during the assay with MK-8722; type: functional; conditions: 30 µM
# [4] = target: Sialic acid-binding Ig-like lectin 9 (Homo sapiens) (UniProt Q9Y336); test: Hs-Siglec9 ALPHAscreen SOP 20170721; conditions: 10 µM
# Chain of Sialic acid-binding Ig-like lectin 9 (Homo sapiens) (Q9Y336 whole entry): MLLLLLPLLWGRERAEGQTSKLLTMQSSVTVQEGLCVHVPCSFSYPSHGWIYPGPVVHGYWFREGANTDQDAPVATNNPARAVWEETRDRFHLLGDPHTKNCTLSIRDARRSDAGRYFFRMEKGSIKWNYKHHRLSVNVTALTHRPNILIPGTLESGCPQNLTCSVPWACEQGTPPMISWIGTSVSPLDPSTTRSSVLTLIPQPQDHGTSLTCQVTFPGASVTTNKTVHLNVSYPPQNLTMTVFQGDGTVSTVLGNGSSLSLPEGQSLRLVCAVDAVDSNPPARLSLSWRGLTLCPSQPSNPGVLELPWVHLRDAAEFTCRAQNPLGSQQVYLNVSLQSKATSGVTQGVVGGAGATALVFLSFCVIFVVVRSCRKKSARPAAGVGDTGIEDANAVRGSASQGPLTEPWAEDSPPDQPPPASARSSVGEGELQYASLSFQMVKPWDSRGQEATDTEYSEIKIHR
# Trypanosoma cruzi = test: Trypanosoma cruzi phosphomannomutase and mannose-1-phosphate guanylyltransferase assay; type: functional; conditions: 10 µM
# [5] = target: T2, Arginase-2, mitochondrial (Homo sapiens) (UniProt P78540); test: in vitro enzyme assay to detect the production of urea directly proportional to the activity of Arginase II; type: functional; conditions: 33.3 µM; note: in the data most compounds retested in dose-response had high values
# T2 sequence (whole entry): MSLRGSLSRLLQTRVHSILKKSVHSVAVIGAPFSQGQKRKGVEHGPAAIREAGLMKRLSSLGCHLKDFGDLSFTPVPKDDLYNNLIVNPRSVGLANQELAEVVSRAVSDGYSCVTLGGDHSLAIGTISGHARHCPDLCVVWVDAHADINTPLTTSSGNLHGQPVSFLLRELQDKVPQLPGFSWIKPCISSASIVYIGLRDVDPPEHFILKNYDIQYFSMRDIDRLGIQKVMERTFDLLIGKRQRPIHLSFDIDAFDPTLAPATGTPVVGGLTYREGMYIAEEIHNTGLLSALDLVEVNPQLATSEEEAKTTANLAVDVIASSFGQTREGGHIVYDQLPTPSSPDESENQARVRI
# [6] = target: T3, Proteasome subunit beta (Trypanosoma cruzi) (UniProt O96673); test: Trypanosoma cruzi proteasome chymotrypsin-like activity (TcProtChymo) assay.; note: in the data most compounds retested in dose-response had high values; type: functional; conditions: 9.37 µM
# T3 sequence (whole entry): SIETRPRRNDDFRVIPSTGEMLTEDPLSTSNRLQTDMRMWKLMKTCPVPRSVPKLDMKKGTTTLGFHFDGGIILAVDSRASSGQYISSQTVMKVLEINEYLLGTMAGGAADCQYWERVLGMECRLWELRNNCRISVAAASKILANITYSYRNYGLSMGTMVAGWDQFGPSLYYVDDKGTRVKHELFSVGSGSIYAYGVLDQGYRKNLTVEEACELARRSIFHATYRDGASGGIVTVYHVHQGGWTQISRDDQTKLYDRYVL
# Homo sapiens = organism: Homo sapiens; test: To identify inhibition of the IFN signalling (Jak-Stat) pathway via expression of an eGFP reporter gene under the control of an IFN-stimulated response element (ISRE) containing MxA promoter.; type: functional; conditions: 30 µM
# [7] = target: T4, Tyrosyl-tRNA synthetase, putative (Trypanosoma cruzi (strain CL Brener)) (UniProt Q4DSP6); test: Trypanosoma cruzi tyrosyl tRNA synthetase (TcYRS) _High Tyrosine SOP; type: functional; conditions: 30 µM; note: in the data most compounds retested in dose-response had high values
# T4 sequence (whole entry): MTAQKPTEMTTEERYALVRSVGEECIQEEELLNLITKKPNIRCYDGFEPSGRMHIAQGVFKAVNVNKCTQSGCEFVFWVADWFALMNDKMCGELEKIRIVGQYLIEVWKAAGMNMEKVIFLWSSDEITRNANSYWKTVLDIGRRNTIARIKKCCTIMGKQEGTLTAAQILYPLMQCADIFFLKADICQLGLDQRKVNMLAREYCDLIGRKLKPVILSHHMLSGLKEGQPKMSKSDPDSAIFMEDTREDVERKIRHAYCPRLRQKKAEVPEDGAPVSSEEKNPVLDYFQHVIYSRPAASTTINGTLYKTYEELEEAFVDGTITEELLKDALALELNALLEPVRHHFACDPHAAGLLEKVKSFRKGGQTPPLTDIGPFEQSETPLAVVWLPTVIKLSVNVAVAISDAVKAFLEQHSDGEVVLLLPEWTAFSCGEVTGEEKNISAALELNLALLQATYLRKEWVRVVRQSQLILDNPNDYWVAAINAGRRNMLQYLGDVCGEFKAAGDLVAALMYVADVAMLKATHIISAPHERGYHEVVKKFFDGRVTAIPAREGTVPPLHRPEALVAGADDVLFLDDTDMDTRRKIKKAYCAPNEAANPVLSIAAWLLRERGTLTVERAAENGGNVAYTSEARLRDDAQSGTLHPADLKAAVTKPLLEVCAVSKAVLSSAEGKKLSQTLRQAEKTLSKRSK
# [8] = target: T4, Tyrosyl-tRNA synthetase, putative (Trypanosoma cruzi (strain CL Brener)); test: Trypanosoma cruzi tyrosyl tRNA synthetase (TcYRS) SOP; type: functional; conditions: 30 µM
# [9] = target: Chromo domain-containing protein 1 (Saccharomyces cerevisiae (strain ATCC 204508 / S288c) (Baker's yeast)) (UniProt P32657); test: ScCHD-1 Enzyme Inhibition Assay; type: functional; conditions: 30 µM; note: in the data most compounds retested in dose-response had high values
# Chain of Chromo domain-containing protein 1 (Saccharomyces cerevisiae (strain ATCC 204508 / S288c) (Baker's yeast)) (P32657 whole entry, the tested form may be a part): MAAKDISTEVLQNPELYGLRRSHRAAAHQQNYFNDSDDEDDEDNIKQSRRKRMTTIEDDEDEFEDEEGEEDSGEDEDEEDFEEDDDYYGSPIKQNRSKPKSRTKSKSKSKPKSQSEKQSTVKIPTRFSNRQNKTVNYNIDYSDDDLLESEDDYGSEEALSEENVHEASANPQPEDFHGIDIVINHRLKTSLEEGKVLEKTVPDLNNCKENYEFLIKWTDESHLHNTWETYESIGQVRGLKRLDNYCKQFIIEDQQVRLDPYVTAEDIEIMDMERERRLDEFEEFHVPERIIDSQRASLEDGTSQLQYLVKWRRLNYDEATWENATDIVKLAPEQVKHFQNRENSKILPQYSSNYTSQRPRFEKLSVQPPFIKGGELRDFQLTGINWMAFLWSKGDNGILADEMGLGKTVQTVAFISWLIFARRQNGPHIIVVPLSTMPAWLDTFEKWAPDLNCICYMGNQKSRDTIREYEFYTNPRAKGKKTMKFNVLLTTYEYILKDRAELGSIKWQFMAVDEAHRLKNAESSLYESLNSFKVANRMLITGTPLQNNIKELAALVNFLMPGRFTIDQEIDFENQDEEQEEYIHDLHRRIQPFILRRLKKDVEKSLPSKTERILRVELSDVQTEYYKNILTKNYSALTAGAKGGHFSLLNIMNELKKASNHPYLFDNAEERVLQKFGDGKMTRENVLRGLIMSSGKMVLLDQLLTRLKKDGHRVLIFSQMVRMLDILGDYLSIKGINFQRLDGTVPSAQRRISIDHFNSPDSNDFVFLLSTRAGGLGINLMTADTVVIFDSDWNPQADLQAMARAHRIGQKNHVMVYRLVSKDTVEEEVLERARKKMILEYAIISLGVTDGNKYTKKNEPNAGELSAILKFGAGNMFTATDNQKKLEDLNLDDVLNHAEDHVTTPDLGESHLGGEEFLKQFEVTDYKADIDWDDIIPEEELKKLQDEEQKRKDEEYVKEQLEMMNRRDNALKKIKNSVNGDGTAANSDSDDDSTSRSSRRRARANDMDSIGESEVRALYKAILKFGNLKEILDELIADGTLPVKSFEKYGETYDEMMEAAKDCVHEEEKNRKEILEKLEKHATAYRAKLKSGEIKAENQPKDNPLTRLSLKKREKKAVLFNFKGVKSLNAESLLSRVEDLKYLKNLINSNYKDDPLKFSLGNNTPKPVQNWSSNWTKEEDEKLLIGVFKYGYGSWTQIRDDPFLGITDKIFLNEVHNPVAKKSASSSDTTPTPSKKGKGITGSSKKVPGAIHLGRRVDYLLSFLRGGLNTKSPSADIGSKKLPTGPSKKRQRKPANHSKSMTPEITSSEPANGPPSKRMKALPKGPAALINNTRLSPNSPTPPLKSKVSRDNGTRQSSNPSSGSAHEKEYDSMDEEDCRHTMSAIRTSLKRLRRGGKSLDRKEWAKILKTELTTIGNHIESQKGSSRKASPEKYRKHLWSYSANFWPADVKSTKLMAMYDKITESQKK
# Chain of Protein translocase subunit SecA (Escherichia coli (strain K12)) (P10408 whole entry): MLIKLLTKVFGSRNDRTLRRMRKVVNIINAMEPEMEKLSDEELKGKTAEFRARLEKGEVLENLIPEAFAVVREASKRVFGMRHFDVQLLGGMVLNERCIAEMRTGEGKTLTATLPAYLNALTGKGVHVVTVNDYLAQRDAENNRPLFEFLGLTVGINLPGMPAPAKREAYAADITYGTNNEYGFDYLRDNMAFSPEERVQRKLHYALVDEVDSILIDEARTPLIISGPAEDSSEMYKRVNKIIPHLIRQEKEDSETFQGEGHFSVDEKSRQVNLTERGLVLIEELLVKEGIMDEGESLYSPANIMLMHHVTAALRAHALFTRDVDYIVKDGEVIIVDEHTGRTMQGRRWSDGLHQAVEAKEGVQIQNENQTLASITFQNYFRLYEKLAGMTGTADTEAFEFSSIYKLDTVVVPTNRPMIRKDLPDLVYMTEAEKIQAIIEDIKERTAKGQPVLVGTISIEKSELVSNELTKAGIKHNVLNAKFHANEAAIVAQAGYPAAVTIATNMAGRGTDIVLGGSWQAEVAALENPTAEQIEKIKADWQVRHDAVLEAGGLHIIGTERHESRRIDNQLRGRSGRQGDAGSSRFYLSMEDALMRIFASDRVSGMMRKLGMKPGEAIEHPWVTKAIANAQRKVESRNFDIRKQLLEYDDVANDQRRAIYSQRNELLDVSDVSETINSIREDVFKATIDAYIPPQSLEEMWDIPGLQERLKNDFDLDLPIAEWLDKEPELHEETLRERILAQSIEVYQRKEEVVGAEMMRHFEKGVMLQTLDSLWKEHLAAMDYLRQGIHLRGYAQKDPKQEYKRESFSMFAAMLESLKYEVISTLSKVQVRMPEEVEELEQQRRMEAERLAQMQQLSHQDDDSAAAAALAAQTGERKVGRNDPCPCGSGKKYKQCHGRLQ
SMILES,Percent Effect [1],Percent Effect [2],Percent Effect [3],Percent Effect [4],Percent Effect (Trypanosoma cruzi),Percent Effect [5],Percent Effect [6],Percent Effect (Homo sapiens),Percent Effect [7],Percent Effect [8],Percent Effect [9]
O=C(Nc1cccc(OCc2cccc(F)c2)c1)C1COCCO1 (configuration not stated),-6.19%,-8%,0.056%,1.36%,-3.41%,-0.521%,13.2%,28%,-8.2%,-11.1%,-6.84%
Cc1cnn(CC2CN(Cc3nc4ccccc4nc3C)CCO2)c1 (configuration not stated),-4.61%,2.6%,-4.31%,-1.3%,6.56%,-4%,7.52%,-8.59%,9.52%,14.1%,-22.4%
CC(C)(C)c1ncc2c(n1)CN(C(=O)c1ccncc1)C2,-2.88%,5.48%,-0.32%,6.45%,-3.57%,-3.19%,17.7%,-6.92%,9.38%,16.1%,-0.422%
O=C(NC[C@]12COC[C@H]1CN(C1CCOCC1)C2)c1ccco1,-5.25%,10.7%,4.78%,-6.09%,-2.17%,8.16%,12.8%,5.24%,9.57%,8.97%,0.371%
CS(=O)(=O)Cc1ccc(CNC(=O)c2cccnc2O)cc1,-1.42%,13.9%,8.18%,5.03%,-5.64%,1.94%,22.3%,17.9%,3.12%,7.59%,-7.98%
CC(C)OCCOCc1cccc(NC(=O)NCc2ccccn2)c1,-5.4%,10.4%,0.256%,12%,6.79%,-24.8%,19.3%,-1.08%,2.15%,8.64%,-6.3%
Cc1ccc(F)c(C(=O)N2CCN(S(C)(=O)=O)[C@@H](C)C2)c1,-1.54%,2.74%,5.45%,3.05%,6.86%,-1.82%,8.7%,8.46%,-2.15%,5%,-2.13%
CN(CC(=O)N1CCN(c2ncccn2)CC1)c1ccc(Cl)cn1,0.47%,8.11%,-0.12%,10.1%,5.79%,14.3%,9.83%,16.3%,4.76%,14.6%,-1.14%
CC(C)c1nn(C)c(N2CCOCC2)c1CNC(C)c1cccs1 (configuration not stated),-3.9%,-13.2%,-6.19%,-4.57%,-2.71%,-1.08%,1.44%,-28.8%,11.3%,18.5%,-4.62%
CNC(=O)C1CCN(C(=O)c2ccn(-c3ccc(F)cc3)n2)CC1,-3.93%,16.2%,1.73%,1.5%,-1.21%,2.77%,7.54%,8.4%,10.9%,23.2%,-0.908%
COc1ncccc1C(=O)N1CCN(C(=O)Cc2ccccn2)CC1,-1.65%,21.5%,-6.89%,-0.0483%,2.36%,-2.37%,18%,17.4%,7.29%,20.2%,-20.3%
O=c1c2cnc(N3CCCCC3)nc2ccn1-c1ccccc1,-4.04%,9.33%,-3.82%,-5.64%,4.71%,-7.22%,15%,8.11%,2.12%,10.3%,-8.21%
COc1c(C)cnc(CN2CCCCC2Cn2nc(C)nc2C)c1C (configuration not stated),0.617%,17.7%,-1.73%,-6.46%,2.55%,5.32%,14.8%,4.74%,14.3%,26.6%,-9.69%
Cc1cc(C)n(CC2CCCN2C(=O)CCc2cscn2)n1 (configuration not stated),-2.42%,-5.26%,7.92%,-2.27%,8.08%,1.92%,-4.51%,-4.45%,-0.49%,0%,1.57%
c1ccc(CC2CCN(Cc3ccnc(-c4cccnc4)n3)CC2)cc1,0.966%,-4.05%,9.39%,1.78%,0.198%,1.16%,-1.56%,18.1%,4.3%,6.49%,7.16%
c1ccc(-c2cnc(CN3CCn4c(nnc4C4CC4)C3)o2)cc1,3.62%,13.2%,-0.492%,0.484%,-0.564%,6.9%,10%,18.2%,6.37%,17.1%,-9.44%
CCn1c(CN(C)C)nnc1C1CCN(Cc2cccc(OC)c2)CC1,2.78%,10.4%,-4.93%,7.22%,-3.64%,-12.4%,16%,10.6%,4.3%,11.1%,0.325%
Cc1nn(C)c2cnn(C(C)C(=O)NCc3cccnc3)c12 (configuration not stated),-0.721%,20%,-1.87%,5%,1.18%,-1.58%,12.8%,17.9%,5.29%,17.9%,-9.71%
CC(C(=O)Nc1cccc(N2CCCCC2)c1)n1cncn1 (configuration not stated),-7.36%,13.5%,-9.41%,28.7%,3.11%,-3.61%,10.3%,0.641%,5.42%,23.5%,-10.9%
O=C1CN(Cc2nnc(-c3ccccc3Br)o2)CCN1,-1.52%,9.72%,0.225%,-0.91%,2.43%,2.65%,25.1%,-21.9%,1.05%,7.69%,-3.03%
CNc1cc(CNC(=O)c2ccccn2)nc(-c2ccncc2)n1,-1.08%,17.6%,3.35%,-3.17%,2.37%,0.696%,14.7%,2.78%,2.15%,24.7%,-15.3%
CN(CCc1cccs1)C1CCCN(Cc2noc(C3CC3)n2)C1 (configuration not stated),-1.04%,4.17%,-15.1%,-5.62%,2.82%,10.2%,15.6%,-4.89%,3.16%,7.69%,-3.54%
